A short description of assay [1]: NCI Yeast Anticancer Drug Screen. Data for the rad50 strain (AID 155).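 Note: 0% = growth of vehicle-only cultures of the same strain.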 The note with it: S. cerevisiae rad50 strain growth inhibition, hits give high values. In outline: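 Compounds were tested on a yeast strain with an engineered DNA damage repair alteration; the reported value is growth inhibition normalised to vehicle treatment.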
The nature of assay [2]: NCI Yeast Anticancer Drug Screen. Data for the mec2-1 strain (AID 157). The note with it: S. cerevisiae mec2-1 strain, hits give high values. In outline: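 Vehicle-treated cultures served as reference for growth inhibition of compound-exposed mec2-1 yeast.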
A short description of assay [3]: NCI Yeast Anticancer Drug Screen. Data for the sgs1 mgt1 strain (AID 161).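 Note: 0% = growth of cultures given vehicle only.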 Conditions: S. cerevisiae sgs1 mgt1 strain, hits give high values. An outline of the steps:
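Read-out: growth inhibition vs vehicle controls. Cells: mutant yeast strain deficient in DNA damage repair.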

Assay [4] is described as follows: NCI Yeast Anticancer Drug Screen. Data for the cln2 rad14 strain (AID 165).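 Note: 0% = growth equal to vehicle treated cultures.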 The note with it: S. cerevisiae cln2 rad14 strain, hits give high values. In outline:
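Each compound was tested on cln2 rad14 yeast. Inhibition of growth was calculated against vehicle-exposed controls.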

The nature of assay [5]: NCI Yeast Anticancer Drug Screen. Data for the bub3 strain (AID 167). The note with it: S. cerevisiae bub3 mutant strain, hits give high values. In outline: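 Growth of a checkpoint-deficient yeast mutant is measured after compound exposure. Values represent inhibition relative to vehicle.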
Assay [6] is described as follows: NCI Yeast Anticancer Drug Screen. Data for the mlh1 rad18 strain (AID 175). Conditions: S. cerevisiae mlh1 rad18 strain growth inhibition, hits give high values. An outline of the steps: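 Vehicle-treated cultures served as the reference for growth inhibition in a yeast strain carrying DNA damage repair alterations exposed to each compound.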
[7] abbreviates: at 5.0 µM (retest, dose inferred, filed as 0.5).
The mark [8] stands for this setting: at 50.0 µM (retest, dose inferred, filed as 5.0).

About 79,000 compounds went through this panel and 15% of them were active in at least one assay; those are over-represented in the sample as a whole. Values without a mark were called inactive. Active and inactive are the calls of the source. Cut-off read from the data, not from the text of the source: active = growth inhibition above about 70%; inactive = the rest.

For the compound `C/C(=N/NC(N)=S)C(CN(C)C)C(C1=C(O)c2ccccc2OC1)c1ccccc1` (configuration not stated), the growth inhibition was 8% in assay [1] (setting [7]); 8% in assay [1] (setting [8]); 68% in assay [1] (at 50.0 µM); 2% in assay [2] (setting [7]); 2% in assay [2] (setting [8]); 52.5% in assay [2] (at 50.0 µM). Also, the growth inhibition in assay [3] (setting [7]) was 4%; in assay [3] (setting [8]), 4%; in assay [3] (at 50.0 µM), 78.3% (active); in assay [4] (setting [7]) it was -1%; in assay [4] (setting [8]), -1%; in assay [4] (at 50.0 µM), 65.8%. The growth inhibition in assay [5] (setting [7]) is 12%; in assay [5] (setting [8]) it was 12%; in assay [5] (at 50.0 µM), 65.2%; in assay [6] (setting [7]), 0%; in assay [6] (setting [8]) it was 0%; in assay [6] (at 50.0 µM), 66.8%.
As to `N=C(N)Sc1ccc([N+](=O)[O-])cc1Cl`, the growth inhibition in assay [1] (setting [7]) was 45%; in assay [1] (setting [8]), 94% (active); in assay [1] (at 50.0 µM), 85.2% (active); in assay [2] (setting [7]) it was 35%; in assay [2] (setting [8]), 96% (active); in assay [2] (at 50.0 µM), 86.8% (active). The growth inhibition in assay [3] (setting [7]) is 56%; in assay [3] (setting [8]) it was 97% (active); in assay [3] (at 50.0 µM), 90.3% (active); in assay [4] (setting [7]), 36%; in assay [4] (setting [8]) it was 89% (active); in assay [4] (at 50.0 µM) it was 84.5% (active). Besides, the growth inhibition in assay [5] (setting [7]) is 40%; in assay [5] (setting [8]), 59%; in assay [5] (at 50.0 µM), 86.2% (active); in assay [6] (setting [7]), 63%; in assay [6] (setting [8]), 96% (active); in assay [6] (at 50.0 µM), 85.7% (active).
Turning to `CC(C(=O)c1ccc2cc(Br)c3ccccc3c2c1)N(C)C` (configuration not stated), the growth inhibition in assay [1] (setting [7]) is -6%; in assay [1] (setting [8]), 99% (active); in assay [1] (at 50.0 µM), 99.4% (active); in assay [2] (setting [7]), 1%; in assay [2] (setting [8]), 99% (active); in assay [2] (at 50.0 µM) it was 98.5% (active). The growth inhibition in assay [3] (setting [7]) was -14%; in assay [3] (setting [8]), 100% (active); in assay [3] (at 50.0 µM) it was 99.2% (active); in assay [4] (setting [7]), -5%; in assay [4] (setting [8]), 99% (active); in assay [4] (at 50.0 µM) it was 99.5% (active). For the same compound, the growth inhibition in assay [5] (setting [7]) is 25%; in assay [5] (setting [8]) it was 99% (active); in assay [5] (at 50.0 µM), 99.4% (active); in assay [6] (setting [7]), 5%; in assay [6] (setting [8]), 99% (active); in assay [6] (at 50.0 µM), 99.3% (active).
As to `CCCCOC(=O)C#CC(=O)OCCCC`, the growth inhibition was -144% in assay [1] (setting [7]); -114% in assay [1] (setting [8]); 99.6% (active) in assay [1] (at 50.0 µM); -45% in assay [2] (setting [7]); -46% in assay [2] (setting [8]); 99.5% (active) in assay [2] (at 50.0 µM). The growth inhibition in assay [3] (setting [7]) is -64%; in assay [3] (setting [8]), -40%; in assay [3] (at 50.0 µM), 99.3% (active); in assay [4] (setting [7]) it was -58%; in assay [4] (setting [8]), -65%; in assay [4] (at 50.0 µM), 99.2% (active). Also, the growth inhibition in assay [5] (setting [7]) is -69%; in assay [5] (setting [8]), -71%; in assay [5] (at 50.0 µM) it was 99.3% (active); in assay [6] (setting [7]) it was -146%; in assay [6] (setting [8]) it was -105%; in assay [6] (at 50.0 µM), 99.2% (active).
With `COC(=O)/C=C(\Cl)C(=O)OC`, the growth inhibition in assay [1] (setting [7]) is 8%; in assay [1] (setting [8]), 84% (active); in assay [1] (at 50.0 µM), 99.3% (active); in assay [2] (setting [7]) it was 16%; in assay [2] (setting [8]) it was 99% (active); in assay [2] (at 50.0 µM), 99.7% (active). Moreover, the growth inhibition was 5% in assay [3] (setting [7]); 98% (active) in assay [3] (setting [8]); 99.5% (active) in assay [3] (at 50.0 µM); 19% in assay [4] (setting [7]); 99% (active) in assay [4] (setting [8]); 97.5% (active) in assay [4] (at 50.0 µM). Also, the growth inhibition in assay [5] (setting [7]) is 19%; in assay [5] (setting [8]), 97% (active); in assay [5] (at 50.0 µM), 99.5% (active); in assay [6] (setting [7]), 7%; in assay [6] (setting [8]), 98% (active); in assay [6] (at 50.0 µM) it was 99.2% (active).
For the compound `CCOC(=O)/C(=C/c1ccc(Cl)cc1)N(CC)CC`, the growth inhibition in assay [1] (setting [7]) is 16%; in assay [1] (setting [8]) it was 15%; in assay [1] (at 50.0 µM), 64.3%; in assay [2] (setting [7]), -21%; in assay [2] (setting [8]), 20%; in assay [2] (at 50.0 µM) it was 55.2%. Moreover, the growth inhibition in assay [3] (setting [7]) was 2%; in assay [3] (setting [8]), 18%; in assay [3] (at 50.0 µM), 54.3%; in assay [4] (setting [7]) it was 43%; in assay [4] (setting [8]), 58%; in assay [4] (at 50.0 µM) it was 76.2% (active). The growth inhibition in assay [5] (setting [7]) was 9%; in assay [5] (setting [8]), 36%; in assay [5] (at 50.0 µM), 64.8%; in assay [6] (setting [7]), -13%; in assay [6] (setting [8]), -2%; in assay [6] (at 50.0 µM), 53.1%.
In the case of `NCC1CCNCC1`, the growth inhibition in assay [1] (setting [7]) is 2%; in assay [1] (setting [8]) it was -6%; in assay [1] (at 50.0 µM) it was -16.7%; in assay [2] (setting [7]), -2%; in assay [2] (setting [8]), -19%; in assay [2] (at 50.0 µM), -9.25%. Besides, the growth inhibition in assay [3] (setting [7]) is 2%; in assay [3] (setting [8]), 3%; in assay [3] (at 50.0 µM), -15.2%; in assay [4] (setting [7]), 0%; in assay [4] (setting [8]), -6%; in assay [4] (at 50.0 µM), 16%. Besides, the growth inhibition in assay [5] (setting [7]) was -5%; in assay [5] (setting [8]), 1%; in assay [5] (at 50.0 µM) it was 3.9%; in assay [6] (setting [7]), 10%; in assay [6] (setting [8]) it was 0%; in assay [6] (at 50.0 µM), -4%.
Turning to `CCCCCCCC/C=C\CCCCCCCC(=O)O` (tested in a mixture with another compound), the growth inhibition in assay [1] (setting [7]) was 4%; in assay [1] (setting [8]), 97% (active); in assay [1] (at 50.0 µM), 96.2% (active); in assay [2] (setting [7]), -1%; in assay [2] (setting [8]), 100% (active); in assay [2] (at 50.0 µM), 99.3% (active). The growth inhibition in assay [3] (setting [7]) is 3%; in assay [3] (setting [8]) it was 98% (active); in assay [3] (at 50.0 µM), 89.7% (active); in assay [4] (setting [7]), 2%; in assay [4] (setting [8]), 96% (active); in assay [4] (at 50.0 µM), -53.9%. Further, the growth inhibition is -2% in assay [5] (setting [7]); 99% (active) in assay [5] (setting [8]); 95.3% (active) in assay [5] (at 50.0 µM); 0% in assay [6] (setting [7]); 96% (active) in assay [6] (setting [8]); 97.1% (active) in assay [6] (at 50.0 µM).
As to `Cn1c(=S)c2[nH]c(SC3CCCCC3)nc2n(C)c1=O`, the growth inhibition in assay [1] (setting [7]) is 46%; in assay [1] (setting [8]) it was 68%; in assay [1] (at 50.0 µM), 94.8% (active); in assay [2] (setting [7]), 42%; in assay [2] (setting [8]) it was 61%; in assay [2] (at 50.0 µM), 99.5% (active). Further, the growth inhibition in assay [3] (setting [7]) is 41%; in assay [3] (setting [8]), -20%; in assay [3] (at 50.0 µM), 99.2% (active); in assay [4] (setting [7]) it was 27%; in assay [4] (setting [8]), 34%; in assay [4] (at 50.0 µM), 52.5%. Also, the growth inhibition was 52% in assay [5] (setting [7]); 63% in assay [5] (setting [8]); 98.2% (active) in assay [5] (at 50.0 µM); 23% in assay [6] (setting [7]); 62% in assay [6] (setting [8]); 98.8% (active) in assay [6] (at 50.0 µM).

The values are drawn from PubChem BioAssay (NCI).
